From article PMC5540273 (PLoS ONE, 2017)
“And” between values parts separate entries of the source, which are not always exact repeats. Equal values may be shown once. Read-outs that look alike come from different tables or passages of the source.

Assays:
[1] = system: MRCKA; conditions: concentration: 1 μM, replicates: in singlicate, n = 1
[2] = system: T1, MRCKB; conditions: concentration: 1 μM, replicates: in singlicate; n = 1
T1 construct: gene CDC42BPB

[3] = system: MST1R; conditions: concentration: 1 μM, replicates: in singlicate, n = 1
[4] = system: T2, MST1; conditions: concentration: 1 μM, replicates: in singlicate; n = 1
T2 construct: gene STK4

[5] = system: T3, MST2; conditions: concentration: 1 μM, replicates: in singlicate, n = 1
T3 construct: gene STK3

[6] = system: T4, MST3; conditions: concentration: 1 μM, replicates: in singlicate; n = 1
T4 construct: gene STK24

[7] = system: MST4; conditions: concentration: 1 μM, replicates: in singlicate; n = 1
[8] = system: MTOR; conditions: concentration: 1 μM, replicates: in singlicate, n = 1
[9] = system: MUSK; conditions: concentration: 1 μM, replicates: in singlicate; n = 1
[10] = system: MYLK2; conditions: concentration: 1 μM, replicates: in singlicate; n = 1
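Note: KINOMEscan kinase panel screen.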

Structure (SMILES)	%Inh [1] [%]	%Inh [2] [%]	%Inh [3] [%]	%Inh [4] [%]	%Inh [5] [%]	%Inh [6] [%]	%Inh [7] [%]	%Inh [8] [%]	%Inh [9] [%]	%Inh [10] [%]	%Inh ([1]; 1 µM)	%Inh ([3]; 1 µM)	%Inh ([5]; 1 µM)	%Inh ([8]; 1 µM)
Cl.Cn1ccc(-c2cccc(Nc3ccnc4cc(-c5nccs5)ccc34)c2)n1 [GW525701]	37	0	29	0	0	0	0	35	0	0	–	–	–	–
Fc1cccc(COc2ccc(Nc3ncnc4nn5ccccc5c34)cc2Cl)c1 [GW689066]	0	0	6	0	0	0	0	3	0	0	–	–	–	–
O=C(NCCCN1CCCC1=O)c1cnc(NCc2cc(Cl)ccc2Cl)nc1NC1CCNCC1	0	0	72	8	0	32	44	36	7	1	–	–	–	–
CC(C)(C)c1ccc(-n2cnc3c(N)ncnc32)cc1 [SKF-97263]	0	3	17	13	18	0	0	15	0	0	–	–	–	–
Clc1cccc(-c2nc(Nc3ccncc3)c3ccccc3n2)c1 [GW873004]	3	42	0	27	45	9	0	36	0	0	–	–	–	–
O=C(Nc1n[nH]c2nc(-c3ccco3)c(Br)cc12)c1ccc(CN2CCCC2)cc1.O=C(O)[C@H](O)[C@@H](O)C(=O)O [SB-742352]	0	0	0	0	17	0	9	0	9	96.3	–	–	–	–
COc1cc2c(Nc3cccc(NC(=O)c4ccccc4)c3)ncnc2cc1OCCCN1CCOCC1 [GSK223810]	15	4	0	4	0	10	0	6	1	0	–	–	–	–
CC(C)(C)OC(=O)NC1CCCN(c2cc(-c3ccc4c(N)n[nH]c4c3)nc(N)n2)C1 (stereo not drawn) [GSK2286096]	9	0	31	0	0	6	0	8	0	24	–	–	–	–
NC(=O)c1sc(-n2cnc3ccccc32)cc1OCc1ccccc1F [GSK1024306]	17	0	9	0	0	0	0	19	0	7	–	–	–	–
FC(F)(F)c1cc(Nc2nccc(-c3c(-c4ccc(Cl)cc4)nn4ncccc34)n2)ccc1Cl [GW829351]	0	9	0	0	3	0	0	0	0	0	–	–	–	–
COc1ccc(-c2nc3n(c2-c2ccncc2)CCC3)cc1 [SKF-104493]	–	0	–	0	–	0	0	–	3	0	0% and 2%	19% and 14%	4% and 16%	0% and 11%
COc1ccc(-c2oc3ncnc(N)c3c2-c2ccc(OC)cc2)cc1 [SB-589132]	0	0	46	7	0	0	0	75	17	0	–	–	–	–
O=C(Nc1ccccc1F)NC1CCN(c2ccnc(Nc3ccc(F)cc3)n2)C1 (stereo not drawn) [GSK1379722]	15	0	38	0	0	0	0	17	2	12	–	–	–	–
Cl.c1ccc(Cn2ncc3cc(Nc4ncnc5ccccc45)ccc32)cc1 [GW273749]	10	0	27	0	8	0	0	8	0	2	–	–	–	–
COc1ccc(NC(=O)c2ccc(-c3cc(-c4nnc(C)o4)ccc3C)cc2)cc1 [GW595885]	0	3	34	0	0	0	0	14	12	0	–	–	–	–
CCc1nc(-c2cccc(N(C)S(=O)(=O)c3ccccc3)c2)c(-c2ccnc(Nc3ccc(N4CCN(C(C)=O)CC4)nc3)n2)s1 [GSK1645895]	0	0	40	3	16	15	0	2	1	0	–	–	–	–
Fc1ccc(-c2ncn(CCCNCc3ccccc3)c2-c2ccncc2)cc1	0	18	18	2	39	11	0	11	9	0	–	–	–	–

Structure (SMILES)	%Inh [1] [%]	%Inh [2] [%]	%Inh [3] [%]	%Inh [4] [%]	%Inh [5] [%]	%Inh [6] [%]	%Inh [7] [%]	%Inh [8] [%]	%Inh [9] [%]	%Inh [10] [%]	%Inh ([1]; 1 µM)	%Inh ([3]; 1 µM)	%Inh ([5]; 1 µM)	%Inh ([8]; 1 µM)
Cl.O=S(=O)(c1cccc(F)c1)c1ccc(Nc2ncnc3cc(Br)sc23)cc1Cl [GSK306886]	18	9	20	0	9	2	0	12	8	3	–	–	–	–
Cc1cc(N2CCC(NS(=O)(=O)c3ccc(F)cc3)CC2)nc(Nc2cccc(C#N)c2)n1.O=C(O)C(F)(F)F [GSK1653537]	0	0	17	8	0	7	0	6	8	0	–	–	–	–
CCn1c(-c2ccncc2)nc2cnccc21 [SB-735216]	23	0	27	0	0	0	13	0	5	15	–	–	–	–
Oc1ccc2ncnc(Nc3ccc(OCc4ccccc4)cc3)c2c1 [GI262866]	12	0	13	59	0	0	0	11	17	0	–	–	–	–
FC(F)(F)c1ccc(-c2nn3ncccc3c2-c2ccnc(Nc3cccc(C(F)(F)F)c3)n2)cc1 [GW828205]	31	17	0	0	21	0	0	0	0	0	–	–	–	–
COc1ccc(Nc2nccc(N3CCC(NC(=O)Nc4ccc5c(c4)OCO5)C3)n2)cc1 (stereo not drawn) [GSK1379745]	11	0	0	6	0	32	0	35	17	6	–	–	–	–
CCC(CC)(CC)n1cnc2c(N)ncnc21 [SKF-97620]	0	13	0	6	7	10	30	14	11	19	–	–	–	–
COC(=O)c1c(-c2ccccc2)c2cc(Cl)ccc2c(=O)n1Cc1ccc(S(C)(=O)=O)cc1	0	0	24	1	18	7	0	0	0	0	–	–	–	–
CNc1nccc(-c2c(-c3ccc(F)cc3)ncn2CCCN2CCOCC2)n1 [SB-222516]	8	0	0	0	14	14	0	11	0	0	–	–	–	–
COc1ccc(Nc2nccc(N3CCC(NC(=O)c4cccc(NC(C)=O)c4)C3)n2)cc1 (stereo not drawn) [GSK1379732]	0	0	34	0	10	13	0	8	0	8	–	–	–	–
OCCOCCn1ccc2ncnc(Nc3ccc(Oc4cccc(Cl)c4)c(Cl)c3)c21	0	0	0	0	0	0	0	46	0	0	–	–	–	–
Nc1nc(-c2cccnc2)c(-c2ccnc3ccccc23)s1 [GW684083]	0	0	18	4	10	10	0	27	11	0	–	–	–	–
O=C(c1ccc(-c2cc(-c3c[nH]nc3-c3ccccn3)ccn2)cc1)N1CCCC1 [GW792479]	24	0	0	0	0	11	0	14	9	0	–	–	–	–
CSc1ccc(NC2=C(c3ccccc3Cl)C(=O)NC2=O)cc1 [SB-342411]	0	0	27	6	0	0	8	13	0	8	–	–	–	–
COC(=O)c1cccc(NC(=O)NCCNc2ccnc(Nc3ccc(F)cc3)n2)c1 [GSK1379883]	0	0	25	0	5	0	0	37	4	0	–	–	–	–
COc1cc2ncnc(Nc3ccc(OCc4ccccc4Br)c(Cl)c3)c2cc1OC.Cl [GI261590]	23	0	48	10	0	0	0	24	12	0	–	–	–	–
